Our source for the Potency values is PubChem BioAssay (NCATS).

Inconclusive results are not listed. Entries that show only a call come without a potency. Activity calls are given as the source filed them. Calls follow the shape of the dose curve; as a rule, active = well fitted inhibition curve with a large enough effect; inconclusive = small, poorly fitted or top-dose-only effect; inactive = flat fitted curve, though single readings scatter. Where a SMILES comes first, the peptide text is derived from it. Bridges are numbered along the chain shown (N, C = ends). [ ]: non-standard residue; d: D form. hArg = N=C(N)NCCCC[C@H](N)C(=O)O; Mpa = O=C(O)CCS

The subject of the test is PC26. Briefly: qHTS profiling for inhibitors of Plasmodium falciparum proliferation (AID 504749). Also: nearly all actives have a fitted effect of over 60% in size. To be noted: P. falciparum in erythrocytes, SYBR Green DNA, 72 h; series mostly up to 28.7 µM. The method in brief:
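Quantitative HTS: compounds pinned into medium, infected erythrocytes added (0.3% parasitemia, 2.5% hematocrit), 72 h culture at 37 C under 5% CO2. Saponin/Triton lysis with SYBR Green I, overnight RT, then fluorescence read.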
(In qHTS, concentration-response curves come from the screen itself.)
Turning to `NC(=O)[C@@H]1CSSCCC(=O)N[C@@H](CCCCN=C(N)N)C(=O)NCC(=O)N[C@@H](CC(=O)O)C(=O)N[C@@H](Cc2c[nH]c3ccccc23)C(=O)N2CCC[C@H]2C(=O)N1` ([Mpa][hArg]GDWPC-NH2; disulfide 1-7), the Potency entry is “inactive”.

For the compound `Cc1ccc(C(C)C)c(O)c1`, the Potency result was “inactive”.

`CC[N+](C)(CC)CCOC(=O)C1c2ccccc2Oc2ccccc21`: the Potency result was “inactive”.

With `COc1ccccc1Oc1c(NS(=O)(=O)c2ccc(C(C)(C)C)cc2)nc(-c2ncccn2)nc1OCCO`, the Potency entry was “inactive”.

Consider `Cc1cc(C)c(NC(=O)CN(CC(=O)O)CC(=O)O)c(C)c1Br`, for which the Potency result is “inactive”.

As for `Cc1ccc(S(=O)(=O)NC(=O)NC2CCCCCCC2)cc1`, the Potency result is “inactive”.

Regarding `C[C@@H]1CCC[C@H](C)N1`, the Potency result is “inactive”.

On to `CCOC(=O)[C@H](CCc1ccccc1)N[C@@H](C)C(=O)N1CCC[C@H]1C(=O)O`, for which the Potency result was “inactive”.

Take `c1ccc2[nH]ccc2c1`: the Potency entry was “inactive”.

With `NS(=O)(=O)c1ccc(C(=O)O)cc1`, the Potency entry was “inactive”.

For the compound `O=C(Cn1ccnc1[N+](=O)[O-])NCc1ccccc1`, the Potency entry is “inactive”.

On to `O=c1[nH]cnc2nc[nH]c12`, for which the Potency result is “inactive”.

On to `O[C@@H]1CO[C@H]2[C@@H]1OC[C@@H]2O`, for which the Potency entry was “inactive”.

Consider `CC(=O)NS(=O)(=O)c1ccc(N)cc1`, for which the Potency entry was “inactive”.

Turning to `C=CCNC(N)=S`, the Potency result is “inactive”.

On to `NC(N)=NCCN1CCCCCCC1`, for which the Potency result is “inactive”.

For `O=C1c2cccc(O)c2C(=O)c2c(O)cccc21`, the Potency entry is “inactive”.

For the compound `NNC(=O)CP(=O)(c1ccccc1)c1ccccc1`, the Potency result is “inactive”.

With `Nc1ccncc1N`, the Potency result is “inactive”.

`Cc1ccc(S(=O)(=O)NC(=O)NC2CCCCC2)cc1`: the Potency entry was “inactive”.
